The values below come from ChEMBL document CHEMBL3433997, “St. Jude Leishmania screening dataset” (2016).

One may read the inhibition as the relative decrease from the control value, in per cent.

This test concerns the target Glucose transporter (Leishmania mexicana) (UniProt O61059). Kind of test: ST_JUDE_LEISH: Cytotoxicity at 2uM final concentration against transgenic Leishmania Mexicana promastigotes LmGT2 that are glucose transport deficient and complemented with the L. Mexicana glucose transporter 2. Activity is measured by DNA content using SYBR green in vitro. Format: functional.
Regarding `Cc1cccc2nc(-c3ccc(-c4ccc(NC(=O)CN5CCN(C)CC5)cc4)s3)[nH]c12`, the inhibition was -1.35%.
In the case of `O=C(/C=C/c1cccc(Br)c1)NCCCCCN1CCC(c2c[nH]c3ccccc23)CC1`, the inhibition worked out at 5.42%.
Then `CC(C)CNCc1ccc(-c2ccc(CN(CCCN3CCN(C)CC3)C(=O)/C=C/c3ccccc3)cc2)cc1`, with 3.32%.
For `CN1CCN(C(=O)CN2CCC3(CCC2=O)NC(=O)c2ccccc2O3)CC1` (stereo not given), the inhibition was found to be 3.13%.
Next, `CCOC(=O)C(C)(C)Oc1ccc(C(=C2CC(C)(C)CC(C)(C)C2)c2ccc(O)cc2)cc1`: 3.56%.
On to `CC1CC(C)CN(CCCNc2ccc(C(=O)Nc3ccc(C(F)(F)F)cc3)cc2[N+](=O)[O-])C1` (stereo not given), for which the inhibition was 1.47%.
Next, `CC(C)C[C@H]1c2[nH]c3ccc(Cl)cc3c2CCN1C(=O)CCc1ccccc1`: -0.65%; `CCOc1ccc2[nH]c(C)cc(=NN=Cc3cccnc3)c2c1`: 7.76%.
Next, `CN(C)c1cccc2c1nc(-c1ccc3c(c1)CCO3)n2CCNCc1ccccc1`: 5.57%; `CCCS(=O)(=O)N1CCC(CO)(Cc2ccccc2C(F)(F)F)CC1`: 2.87%.
Then `CCN(CC)CCN(Cc1ccc(-c2ccc(C(F)(F)F)cc2)cc1)C(=O)Cn1c(/C=C/c2ccco2)nc(=O)c2ccccc21`, with -1.26%.
Consider `N#Cc1cc([N+](=O)[O-])ccc1-n1nc(C(N)=O)n(Cc2cccc(F)c2)c1=S`, for which the inhibition stood at 5.66%.
Then `C=C(C)Cn1cc(C2CCN(CCCCNC(=O)c3sc(-c4ccc(Cl)cc4Cl)nc3CO)CC2)c2ccccc21`, with 0.05%; and `CC(C)CC(NC(=O)c1ccc(F)cc1)C(=O)N[C@H](/C=N/N1CCNC1=O)CC(C)C` (stereo not given in full), with 3.66%.
`O=C(NCCCCCN1CCC(c2c[nH]c3ccccc23)CC1)Nc1ccc(I)c(Cl)c1`: the inhibition stood at 5.92%.
Next, `Oc1ccc(CCCc2cc(Oc3c(I)cc(CCc4ncc[nH]4)cc3I)ccc2O)cc1`: -1.55%; `Cc1ccc(Nc2ccnc(Nc3ccc(C)c(F)c3)n2)cc1O`: 3.98%; `O=C(Cn1c(SCc2cccc(F)c2F)cc(=O)c2ccccc21)N(CCn1ccnc1)Cc1ccc(-c2ccc(C(F)(F)F)cc2)cc1`: 2.82%.
Consider `Cc1ccc(CN2CCN(c3cc4c(cc3Cl)CCN4C(=O)Cc3ccc(NC(=O)c4ccc(C(F)(F)F)cc4)cc3)CC2)cc1`, for which the inhibition was determined as 1.59%.
Regarding `COc1cc(CS(C)(=O)=O)ccc1Nc1nccc(-c2c(-c3cccc(NC(=O)c4c(F)cccc4F)c3)nn3ccccc23)n1`, the inhibition was found to be 7.36%.
Regarding `Cc1c2ccc(N(C)c3ccnc(Nc4ccc5c(c4)nc(NC(C)C)n5C)n3)cc2nn1C`, the inhibition is -1.42%.
Next, `COc1ccc(CN2CCCN(Cc3cccc(NC(=O)c4cc5ccccc5s4)c3)CC2)cc1`: -1.39%.
Then `CCc1ccccc1-c1csc(C(=O)NCC2CCN(Cc3ccc(C(C)(C)C)cc3)C2)c1` (stereo not given), with 4.81%; and `O=S(=O)(Nc1ccc(CCN2CCC(N3CCCCC3)CC2)cc1)c1ccc2ccccc2c1`, with 4.79%.
As to `Cc1nnsc1C(=O)Nc1cccc(-c2ccc(-c3nc4ccccc4[nH]3)s2)c1`, the inhibition is -0.11%.
Next, `COc1ccc(CCNCCCCCCNCCc2ccccc2Cl)cc1OC`: 1.91%.
For `CCc1ccc(CN2CCC(NC(=O)c3ccc(-c4ccc(N(C)C)cc4)s3)CC2)cc1`, the inhibition came to 6.05%.
Then `N#Cc1ccc2c(c1)CCN(CCC1CCC(NC(=O)c3cc4ccc(Cl)cc4[nH]3)CC1)C2` (stereo not given), with -0.76%; and `N#Cc1ccc(OCCN(Cc2ccccc2C(F)(F)F)c2ccc(C#N)c(C(F)(F)F)c2)cc1`, with 8.53%; and `COc1cccc(-c2cc(C(=O)Nc3cc(Oc4ccc(O)cc4)cc([N+](=O)[O-])c3)on2)c1`, with 3.98%.
Then `Cc1cccc(CC(=N)NCCCCCCNC(=N)Cc2cccc(C)c2)c1`, with -2.06%.
Next, `COc1cc(F)c2ncc(Cl)c(CCN3CCC(NCc4ccc5c(c4)OCCO5)CC3)c2c1`: 68.8%; `COc1ccc2nc3cc(Cl)ccc3c(Nc3ccc(O)c(CNC(C)C)c3)c2c1`: 2.23%; `NS(=O)(=O)c1ccccc1Nc1nc(Nc2ccc(N3CCOCC3)cc2)nc2c1CCC2`: 3.91%.
Turning to `Cc1nc(C)c(CC(=O)Nc2cccc(-c3cccc(-c4nc5cccc(C)c5[nH]4)c3)c2)s1`, the inhibition is -0.58%.
Next, `CCNc1cc(C(=O)N[C@@H](Cc2ccccc2)[C@H](O)CNC(C)CC(C)C)c(F)c(N2CCCCS2(=O)=O)c1` (stereo not given in full): 2.55%; `O=C(NC1CCC(N2CCC(O)(c3ccc(F)cc3)CC2)CC1)c1cc2ccccc2[nH]1` (stereo not given): -0.31%.
For the molecule `O=C(Nc1cc(=O)[nH]c2nc(-c3ccccc3)nn12)C1CCCCC1`, the inhibition was found to be 3.26%.
On to `CC(C)CN(C)c1ncnc2c1nc(-c1cncc(C#N)c1)n2CCNCc1ccccc1`, for which the inhibition is 4.39%.
Next, `Cc1ccc(NC(=O)c2ccc3ncccc3c2)cc1OC1CCN(Cc2ccsc2)CC1`: 2.95%.
